Bioassay records deposited in PubChem BioAssay by several laboratories.
CYP2C9 act – CYP2C9 (human) activation; P11712; activation factor at 5 µM; AID 1024; 96,000 tested, 1.4% active; recombinant CYP2C9, luciferin-H conversion, luminescence; hits give high values; factor 1 = untreated enzyme, 0 = blocked;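 active = activation factor of 2 or more for CYP2C9 at a 5 µM dose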;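 also: 0 = sulfaphenazole-blocked wells and 1 = vehicle-only wells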
CYP2C9 inhib – human CYP2C9 inhibition | P11712 | CYP2C9 Supersomes, luciferin-H conversion, luminescence | inhibition, % at 5 µM | 96,000 tested, 20% active | AID 777;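 active = blocking of liver enzyme CYP2C9 beyond about 50% at 5 µM, limit read from the data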
CYP2C19 act – cytochrome P450 2C19 (human) activation. recombinant CYP2C19, luciferin-H EGE luminescence; hits give high values; 0 = fully inhibited enzyme, 1 = untreated enzyme. 96,000 tested, under 10 active. P33261. AID 1025. activation factor at 5 µM;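 active = activation factor of at least 2 at 5 µM in the primary screen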;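 also: 0 = wells with 2.5 mM tranylcypromine and 1 = vehicle-only wells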
CYP2C19 inhib – blocks human cytochrome P450 2C19. P33261. CYP2C19 Supersomes, luciferin-H EGE luminescence, 30 min. inhibition, % at 5 µM. 96,000 tested, 21% active. AID 778;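 active = CYP2C19 inhibition above a set limit at 5 µM in the primary screen, cut at about 50% in these data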;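 also: plate controls were negative control wells for no effect and 2.5 mM tranylcypromine positive control for full effect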
Cav32 inh – blocks human Cav3.2 T-type calcium channel | O95180 | Cav3.2-expressing cells, Fluo-4 calcium fluorescence FDSS; hits give low values | B-score at 10 µM | 100,000 tested, 4% active;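 active = single-dose well whose peak fluorescence ratio is a statistical outlier from its plate by either plate-standardised score or position-corrected B-score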
Target sequence (O95180 whole entry, looked up): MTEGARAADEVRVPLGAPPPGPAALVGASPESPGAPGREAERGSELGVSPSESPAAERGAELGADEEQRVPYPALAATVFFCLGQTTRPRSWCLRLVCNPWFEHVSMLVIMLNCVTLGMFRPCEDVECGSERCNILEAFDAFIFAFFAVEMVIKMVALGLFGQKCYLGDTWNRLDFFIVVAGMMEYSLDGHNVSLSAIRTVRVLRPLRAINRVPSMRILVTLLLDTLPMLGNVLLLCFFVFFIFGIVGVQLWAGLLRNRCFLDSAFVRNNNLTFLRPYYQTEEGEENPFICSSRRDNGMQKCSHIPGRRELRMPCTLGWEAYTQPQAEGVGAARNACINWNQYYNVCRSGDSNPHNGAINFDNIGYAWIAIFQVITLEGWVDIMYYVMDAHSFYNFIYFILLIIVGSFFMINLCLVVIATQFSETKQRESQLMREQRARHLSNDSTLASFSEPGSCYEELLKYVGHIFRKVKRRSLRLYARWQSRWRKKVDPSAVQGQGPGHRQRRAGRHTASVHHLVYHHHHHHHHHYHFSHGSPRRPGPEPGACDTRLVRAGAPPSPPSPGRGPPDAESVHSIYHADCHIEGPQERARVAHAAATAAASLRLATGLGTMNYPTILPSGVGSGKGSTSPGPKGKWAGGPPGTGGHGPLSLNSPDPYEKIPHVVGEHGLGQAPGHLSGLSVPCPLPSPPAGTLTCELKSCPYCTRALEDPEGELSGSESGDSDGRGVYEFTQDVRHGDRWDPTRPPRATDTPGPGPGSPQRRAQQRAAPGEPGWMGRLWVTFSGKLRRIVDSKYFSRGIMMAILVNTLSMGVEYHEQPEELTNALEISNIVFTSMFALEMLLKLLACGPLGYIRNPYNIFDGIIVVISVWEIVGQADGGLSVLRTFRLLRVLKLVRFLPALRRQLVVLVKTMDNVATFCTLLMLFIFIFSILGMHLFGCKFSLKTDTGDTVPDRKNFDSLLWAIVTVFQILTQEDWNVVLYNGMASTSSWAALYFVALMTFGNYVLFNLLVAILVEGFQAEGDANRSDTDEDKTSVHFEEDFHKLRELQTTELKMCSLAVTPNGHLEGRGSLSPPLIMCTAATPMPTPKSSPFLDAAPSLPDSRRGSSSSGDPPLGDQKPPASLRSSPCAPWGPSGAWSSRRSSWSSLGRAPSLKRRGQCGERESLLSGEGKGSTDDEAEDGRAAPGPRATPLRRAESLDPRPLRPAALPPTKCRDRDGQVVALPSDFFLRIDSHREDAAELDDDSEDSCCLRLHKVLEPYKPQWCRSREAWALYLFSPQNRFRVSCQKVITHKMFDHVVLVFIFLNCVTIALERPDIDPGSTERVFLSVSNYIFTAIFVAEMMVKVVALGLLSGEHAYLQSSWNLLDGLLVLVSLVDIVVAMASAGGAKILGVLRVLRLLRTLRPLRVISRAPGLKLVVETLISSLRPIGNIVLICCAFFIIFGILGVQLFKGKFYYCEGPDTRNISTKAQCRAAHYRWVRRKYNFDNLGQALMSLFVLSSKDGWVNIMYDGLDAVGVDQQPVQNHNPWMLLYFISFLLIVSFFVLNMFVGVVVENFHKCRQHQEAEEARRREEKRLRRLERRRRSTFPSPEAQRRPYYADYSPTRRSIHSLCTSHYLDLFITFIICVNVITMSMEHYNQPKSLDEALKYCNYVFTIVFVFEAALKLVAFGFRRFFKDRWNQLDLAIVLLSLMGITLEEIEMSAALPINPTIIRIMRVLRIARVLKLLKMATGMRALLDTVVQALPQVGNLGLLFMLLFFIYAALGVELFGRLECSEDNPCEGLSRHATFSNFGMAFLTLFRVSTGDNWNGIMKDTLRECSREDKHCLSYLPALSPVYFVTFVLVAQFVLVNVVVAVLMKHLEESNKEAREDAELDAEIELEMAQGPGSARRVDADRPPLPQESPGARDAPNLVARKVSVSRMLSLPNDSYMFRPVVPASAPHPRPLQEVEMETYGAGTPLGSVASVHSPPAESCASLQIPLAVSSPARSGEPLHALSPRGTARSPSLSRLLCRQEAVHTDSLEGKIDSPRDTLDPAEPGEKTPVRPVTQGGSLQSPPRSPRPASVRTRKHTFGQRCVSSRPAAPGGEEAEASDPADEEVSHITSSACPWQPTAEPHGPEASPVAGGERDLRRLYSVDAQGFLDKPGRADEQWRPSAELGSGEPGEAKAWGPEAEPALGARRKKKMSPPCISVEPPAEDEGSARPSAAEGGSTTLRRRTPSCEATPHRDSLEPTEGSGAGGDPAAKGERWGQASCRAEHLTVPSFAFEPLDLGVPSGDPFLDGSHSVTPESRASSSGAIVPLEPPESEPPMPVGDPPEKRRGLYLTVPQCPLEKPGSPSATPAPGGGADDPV
The depositor's hits bear a star. A selection: hits, their analogues and other compounds. The true share with any hit is near 27%.

COc1ccc(C=C2C(=O)N(C)C(=O)N(C)C2=O)cc1CSc1ccccn1 was read as CYP2C9 act 0.8, CYP2C9 inhib 24.8, CYP2C19 act 0.4, CYP2C19 inhib 58.0* and Cav32 inh -0.254.
`O=P(c1ccccc1)(c1nc2ccccc2s1)N1CCOCC1` (centres undefined) gave CYP2C9 act 0.7, CYP2C9 inhib 34.8, CYP2C19 act 0.7, CYP2C19 inhib 28.0 and Cav32 inh -0.722.
Cn1c(O)c(C(c2ccccn2)c2c(O)n(C)c(=S)[nH]c2=O)c(=O)[nH]c1=S was read as CYP2C19 act 1 and CYP2C19 inhib 3.0.
Screening CCCC1=C(C(=O)OCC)C2(C(=O)Nc3ccc(C)cc32)C(C#N)=C(N)O1 (centres undefined) returned CYP2C9 act 0.5, CYP2C9 inhib 51.1*, CYP2C19 act 0.4, CYP2C19 inhib 61.5* and Cav32 inh -0.807.
O=C(CF)NC(Nc1cccc2cccnc12)C(Cl)(Cl)Cl (centres undefined) was read as CYP2C9 act 0.6, CYP2C9 inhib 40.6, CYP2C19 act 0.1, CYP2C19 inhib 88.9* and Cav32 inh -0.523.
For O=C(Cn1c(=O)c(C(F)(F)F)nc2ccccc21)N1CCC2(CC1)OCCO2 the results were CYP2C9 act 1, CYP2C9 inhib -0.3, CYP2C19 act 1.1, CYP2C19 inhib -10.5 and Cav32 inh -3.46.
Screening Cn1c(=O)cc(OCCCC(=O)N2CCC3(CC2)OCCO3)c2ccccc21 returned CYP2C9 act 1, CYP2C9 inhib -0.5, CYP2C19 act 0.9, CYP2C19 inhib 8.3 and Cav32 inh 1.49.
For O=C(CNS(=O)(=O)c1ccc(Br)s1)N1CCC2(CC1)OCCO2 the results were CYP2C9 act 0.7, CYP2C9 inhib 27.2, CYP2C19 act 0.4, CYP2C19 inhib 58.2* and Cav32 inh 0.922.
`CCCCn1c(O)c(C(CC)=Nc2ccc(OCC)cc2)c(=O)[nH]c1=O` gave CYP2C9 act 0.8, CYP2C9 inhib 19.7, CYP2C19 act 0.9, CYP2C19 inhib 11.7 and Cav32 inh -1.11.
Screening O=C1CCCC2C3CCCN4CCCC(CN12)C34 (centres undefined) returned CYP2C9 act 0.9, CYP2C9 inhib 7.7, CYP2C19 act 0.7, CYP2C19 inhib 30.3 and Cav32 inh 0.596.
CC(C)C1(C)N=C(c2nc3ccccc3cc2C(=O)O)NC1=O (centres undefined) was read as CYP2C9 act 1.1, CYP2C9 inhib -14.1, CYP2C19 act 1, CYP2C19 inhib -4.0 and Cav32 inh 0.178.
Screening COC(=O)c1cc(COc2cc(C)cc3oc(=O)c4c(c23)CCC4)c(C)o1 returned CYP2C9 act 0, CYP2C9 inhib 96.9*, CYP2C19 act 0.2 and CYP2C19 inhib 77.6*.
`Cn1c(=O)cc(OCC(=O)N2CCC3(CC2)OCCO3)c2ccccc21` gave CYP2C9 act 1.4, CYP2C9 inhib -39.0, CYP2C19 act 0.7, CYP2C19 inhib 34.5 and Cav32 inh 0.618.
Screening OC(Cc1ccccc1)(c1ccccc1)C1CN2CCC1CC2 (centres undefined) returned CYP2C9 act 0.8, CYP2C9 inhib 21.8, CYP2C19 act 0.8, CYP2C19 inhib 20.2 and Cav32 inh -0.625.
`Cn1c(=O)cc(SCC(=O)N2CCC3(CC2)OCCO3)c2ccccc21` gave CYP2C9 act 2.1*, CYP2C9 inhib -105.3, CYP2C19 act 0.8, CYP2C19 inhib 16.4 and Cav32 inh 0.433.
For CN(CC(=O)Nc1ccccc1-c1ccccc1)C1CCCCC1 the results were Cav32 inh -2.23.
`FC(F)(F)c1cccc(-n2nnnc2C2(N3CCOCC3)CCCCC2)c1` gave CYP2C9 act 0.7, CYP2C9 inhib 26.4, CYP2C19 act 0.4, CYP2C19 inhib 56.6* and Cav32 inh -1.69.
COC(=O)C(C)Oc1cc(C)cc2oc(=O)c3c(c12)CCCC3 (centres undefined) was read as CYP2C9 act 0.1, CYP2C9 inhib 92.5*, CYP2C19 act 0.4, CYP2C19 inhib 55.0* and Cav32 inh -1.76.
`Cn1cc(CCC(=O)N2CCC3(CC2)OCCO3)c2ccccc21` gave CYP2C9 act 1.4, CYP2C9 inhib -40.5, CYP2C19 act 0, CYP2C19 inhib 98.5* and Cav32 inh 1.19.
`CCOC(=O)C(C)Oc1cc(C)cc2oc(=O)c3c(c12)CCCC3` (centres undefined) gave CYP2C9 act 0.2, CYP2C9 inhib 77.9*, CYP2C19 act 0.5, CYP2C19 inhib 48.9 and Cav32 inh -2.39.
Cc1cccc(CSc2nc3c(cc2C#N)CN(C)CC3)c1 was read as CYP2C9 act 1, CYP2C9 inhib 0.6, CYP2C19 act 0.3, CYP2C19 inhib 69.5* and Cav32 inh 1.24.
`CCCCn1c(O)c(C(C)=NC(C)c2ccccc2)c(=O)[nH]c1=O` (centres undefined) gave CYP2C9 act 0.2, CYP2C9 inhib 77.3*, CYP2C19 act 0.5, CYP2C19 inhib 53.5* and Cav32 inh -1.02.
For O=c1[nH]c(=O)n(CCC2=CCCCC2)c(O)c1C=NC1CCN(Cc2ccccc2)CC1 the results were CYP2C9 act 0.2, CYP2C9 inhib 80.2*, CYP2C19 act 0.7, CYP2C19 inhib 31.3 and Cav32 inh 1.86.
Screening O=C(CN1CCN(Cc2cccc(Cl)c2)C1=O)N1CCC2(CC1)OCCO2 returned CYP2C9 act 0.9, CYP2C9 inhib 5.3, CYP2C19 act 1.2, CYP2C19 inhib -17.7 and Cav32 inh 0.503.
Screening COc1cccc(OC)c1C1=NCC(=O)Nc2c1oc1ccc(Br)cc21 returned CYP2C9 act 0.3, CYP2C9 inhib 65.1*, CYP2C19 act 0.6, CYP2C19 inhib 40.0 and Cav32 inh -4.24*.
`CCCCCCn1c(O)c(C=NC2CCN(Cc3ccccc3)CC2)c(=O)[nH]c1=O` gave CYP2C9 act 0.3, CYP2C9 inhib 72.8*, CYP2C19 act 0.7, CYP2C19 inhib 25.6 and Cav32 inh -3.31*.
Cc1cccc(CN2CCN(CC(=O)N3CCC4(CC3)OCCO4)C2=O)c1 was read as CYP2C9 act 0.9, CYP2C9 inhib 11.4, CYP2C19 act 1, CYP2C19 inhib 0.0 and Cav32 inh 1.08.
`Cc1ccc2c(c1)CC1(CN2C)C(=O)NC(=O)N(c2ccc(C)c(C)c2)C1=O` (centres undefined) gave CYP2C9 act 0.1, CYP2C9 inhib 86.1*, CYP2C19 act 0.5, CYP2C19 inhib 52.6* and Cav32 inh -3.49.
For Cc1cc(OCC(=O)NC2CCS(=O)(=O)C2)c2c3c(c(=O)oc2c1)CCC3 (centres undefined) the results were CYP2C9 act 0.8, CYP2C9 inhib 24.1, CYP2C19 act 0.9, CYP2C19 inhib 9.4 and Cav32 inh 0.587.
For CCOC(=O)c1c(-n2c(C)cc(/C=C3/C(=O)NC(=O)N(CC)C3=O)c2C)sc2c1CCCC2 the results were Cav32 inh -3.51*.
For O=C(Cn1ncc2c3ccccc3n(Cc3cccc(Cl)c3)c2c1=O)N1CCC2(CC1)OCCO2 the results were CYP2C9 act 0.1, CYP2C9 inhib 91.3*, CYP2C19 act 0.2, CYP2C19 inhib 79.3* and Cav32 inh -10.7*.
Screening Cc1ccc(Cn2nnnc2CN2CCC(n3nnc4cc(C)ccc43)CC2)cc1 returned CYP2C9 act 0, CYP2C9 inhib 95.8*, CYP2C19 act 0.1, CYP2C19 inhib 91.1* and Cav32 inh -3.05.
